Data on 20 molecules can be found in PubChem BioAssay (NCI).

The panel holds about 79,000 compounds, 15% with a hit somewhere; the sample as a whole holds those more often. A number with no mark means an inactive call. Active and inactive are the calls of the source. No stated cut-off is given here; in the data, active means growth inhibition above about 70%; inactive means the rest.

Assay [1] can be described thus: NCI Yeast Anticancer Drug Screen. Data for the rad50 strain (AID 155).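 Further: 0% = growth of vehicle-only cultures of the same strain.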 Particulars: S. cerevisiae rad50 strain growth inhibition; at 50.0 µM; stronger effect = higher value. Put shortly:
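Growth of the mutant yeast was measured after compound exposure and referenced to vehicle-treated cultures.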

Assay [2] can be described thus: NCI Yeast Anticancer Drug Screen. Data for the mec2-1 strain (AID 157). Particulars: S. cerevisiae mec2-1 strain, at 50.0 µM, stronger effect = higher value. Put shortly:
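Growth inhibition is read against vehicle-treated controls after compound exposure of the mec2-1 yeast strain, which is defective in DNA damage repair or cell cycle control.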

Assay [3] is described as follows: NCI Yeast Anticancer Drug Screen. Data for the sgs1 mgt1 strain (AID 161).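 Further: 0% = growth of cultures given vehicle only.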 Particulars: S. cerevisiae sgs1 mgt1 strain, at 50.0 µM, stronger effect = higher value. Put shortly: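 Compounds are added to genetically altered yeast, and growth is compared with cultures given vehicle alone to give percent inhibition.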
The nature of assay [4]: NCI Yeast Anticancer Drug Screen. Data for the cln2 rad14 strain (AID 165).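 Further: 0% = growth equal to vehicle treated cultures.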 The following applies: S. cerevisiae cln2 rad14 strain, at 50.0 µM, stronger effect = higher value. A digest of the protocol: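 Growth inhibition, relative to vehicle-treated controls, is the read-out. The test organism is a yeast strain with defined genetic alterations, cln2 rad14.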
Assay [5] can be described thus: NCI Yeast Anticancer Drug Screen. Data for the bub3 strain (AID 167). Particulars: S. cerevisiae bub3 mutant strain, at 50.0 µM, stronger effect = higher value. A digest of the protocol: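 Whole-cell yeast assay. The mutant strain was incubated with compounds, and growth inhibition was determined by comparison with vehicle-treated cells.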
The nature of assay [6]: NCI Yeast Anticancer Drug Screen. Data for the mlh1 rad18 strain (AID 175). The following applies: S. cerevisiae mlh1 rad18 strain growth inhibition; at 50.0 µM; stronger effect = higher value. A digest of the protocol: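 Cells of a genetically altered yeast strain, deficient in DNA damage repair, were treated with compound. Their growth was then compared with that of vehicle-treated cultures to give inhibition.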

Turning to `CN1C(=O)CC(c2ccc(Cl)cc2)C1=O` (stereo not given), the growth inhibition is 21.4% in assay [1]; 21.4% in assay [2]; -0.65% in assay [3]; 2.5% in assay [4]; -3.75% in assay [5]; 2.65% in assay [6].

For the molecule `O=C(NCc1ccncc1)Nc1ccc(Cc2ccc(NC(=O)NCc3ccncc3)cc2)cc1`, the growth inhibition in assay [1] was -8.05%; in assay [2], -19.1%; in assay [3], 0.2%; in assay [4] it was 15.3%; in assay [5], 3.5%; in assay [6], 4.25%.

For the molecule `CC(=O)OC[C@@]12CC[C@H]3C(C)(C)CCC[C@]3(C)[C@H]1C[C@@H](C1=CC(=O)O[C@H]1O)O2`, the growth inhibition was 86.6% (active) in assay [1]; 91.8% (active) in assay [2]; 91.5% (active) in assay [3]; 91.5% (active) in assay [4]; 89.4% (active) in assay [5]; 90% (active) in assay [6].

With `CSc1ccc(NC(=O)Nc2ccc(Cl)cc2[N+](=O)[O-])cc1`, the growth inhibition in assay [1] was -4.55%; in assay [2] it was 40.5%; in assay [3] it was 13.6%; in assay [4], -6.05%; in assay [5], 17.9%; in assay [6], 20.3%.

`C[C@]12CCC(=O)C=C1CC[C@@H]1C2CC[C@]2(C)NC(=O)C(C#N)CC12` (stereo not given in full): the growth inhibition in assay [1] is -29.1%; in assay [2] it was -10.2%; in assay [3] it was -14.9%; in assay [4], -23.9%; in assay [5], -15.2%; in assay [6] it was -9.6%.

With `C=C1C(OC(C)=O)CC(OC(C)=O)C2(C)C(OC(C)=O)C(OC(C)=O)C3=C(C)C(OC(=O)/C=C/c4ccccc4)CC(C(OC(C)=O)C12)C3(C)C` (stereo not given), the growth inhibition is 4.8% in assay [1]; -12.1% in assay [2]; 5.6% in assay [3]; -4.75% in assay [4]; 20.6% in assay [5]; 15.6% in assay [6].

For `CC(CO)CCC(O)C(C)(O)C1CCC2(O)C3=CC(=O)C4CC(O)C(O)CC4(C)C3CCC12C` (stereo not given), the growth inhibition in assay [1] is 4.05%; in assay [2] it was -23.5%; in assay [3], 10.2%; in assay [4], 7.75%; in assay [5], 17.8%; in assay [6] it was -68.2%.

Regarding `CS(=O)(=O)OC1C(OC(=O)c2ccccc2)COC(OCc2ccccc2)C1OS(C)(=O)=O` (stereo not given), the growth inhibition was -5.4% in assay [1]; 13.2% in assay [2]; -11.9% in assay [3]; -13.3% in assay [4]; 5.35% in assay [5]; 5.7% in assay [6].

Turning to `CC12CC(=O)OC(C1)C(=O)c1ccccc12` (stereo not given), the growth inhibition in assay [1] was 8.9%; in assay [2], 16.1%; in assay [3] it was 2.85%; in assay [4], 4.45%; in assay [5] it was 1.7%; in assay [6] it was -3.15%.

For the molecule `CC(C)(C)C(OC(=O)Cc1ccccc1)c1ccc2c(c1)OCO2` (stereo not given), the growth inhibition is -9.05% in assay [1]; -2.7% in assay [2]; 2% in assay [3]; -3.25% in assay [4]; 51.4% in assay [5]; -12.1% in assay [6].

`NC1(C(=O)O)CCCC1C(=O)O` (stereo not given): the growth inhibition in assay [1] is -8.7%; in assay [2] it was -26.6%; in assay [3], -23.1%; in assay [4], 15.9%; in assay [5] it was -6.3%; in assay [6], -2.75%.

`Cc1nc2ccccc2nc1CC(=O)c1ccccc1`: the growth inhibition in assay [1] is 43.3%; in assay [2], 15.3%; in assay [3], 48%; in assay [4], 18.5%; in assay [5], 54.4%; in assay [6], 43.5%.

On to `O=C1CCCC2=C1C(c1ccc(Cl)c(Cl)c1)C1=C(CCCC1=O)O2`, for which the growth inhibition in assay [1] was 1.05%; in assay [2], 7.05%; in assay [3], -7.25%; in assay [4], -18.5%; in assay [5], 12.6%; in assay [6] it was 6.45%.

As to `Nc1ccc([N+](=O)[O-])cc1F`, the growth inhibition in assay [1] is -18.6%; in assay [2] it was -9.05%; in assay [3], -9.85%; in assay [4], -20.9%; in assay [5], 3.95%; in assay [6] it was -0.95%.

With `OCC1(CO)CCC=CO1`, the growth inhibition in assay [1] was 3.8%; in assay [2], -7.8%; in assay [3] it was 2.5%; in assay [4], 10.7%; in assay [5] it was 1.05%; in assay [6], 5%.

In the case of `COC(=O)C1(Cc2ccccc2)Cc2cc3c(cc2C1=O)CCC3` (stereo not given), the growth inhibition in assay [1] is 20.9%; in assay [2], 3.75%; in assay [3] it was 8.5%; in assay [4], 2.2%; in assay [5], 34.8%; in assay [6], -7.65%.

As for `O=C(Oc1ccc2c(=O)cc(-c3ccccc3)oc2c1OC(=O)c1ccccc1)c1ccccc1`, the growth inhibition in assay [1] was 3%; in assay [2] it was 7.6%; in assay [3] it was -0.85%; in assay [4] it was -3.15%; in assay [5], -14.1%; in assay [6] it was 3%.

As to `Cc1cc2c(=O)c3ccccc3oc2c(C(=O)O)c1C`, the growth inhibition is -6.75% in assay [1]; -6.25% in assay [2]; -50.6% in assay [3]; 12% in assay [4]; -1.9% in assay [5]; -4.15% in assay [6].

For `CC(=O)[CH-]C(=O)c1ccccc1.CC(=O)[CH-]C(=O)c1ccccc1.CC[O-].O=C1C=C([O-])C(=O)c2ccccc21.[Ti+4]`, the growth inhibition is 25.4% in assay [1]; 60.5% in assay [2]; 63.5% in assay [3]; 61.1% in assay [4]; 59.9% in assay [5]; 56.9% in assay [6].

With `Cc1ccc(S(=O)(=O)OCCOc2ccc(C(C)(C)CC(C)(C)C)cc2)cc1`, the growth inhibition in assay [1] was 43.9%; in assay [2] it was -15.6%; in assay [3] it was 30.5%; in assay [4] it was -6.2%; in assay [5] it was -1.65%; in assay [6] it was 8.8%.
